A number with no mark means an inactive call. Records with an inconclusive call do not appear. Where a call stands in place of a potency, no number is given. The source made the active and inactive calls. The call rests on the fitted dose curve; in most records, active means well fitted curve in the direction sought with a large enough effect; inconclusive means small, poorly fitted or top-dose-only effect, or another doubt; inactive means no such curve, though single readings can be large; an effect the other way counts as inactive or inconclusive.
Assays:
[1] = Primary fluorescence-based thiol-reactive (MSTI) qHTS assay for identification of artifact compounds. (AID 1845221); settings: MSTI thiol-reactivity probe, 1 h; series mostly up to 53.8 µM; further: nearly all actives have a fitted effect of over 65% in size;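 on activity change, negative = thiol reactive: thiol-reactive compounds lower the probe fluorescence signal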
How it was run: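 Thiol-reactive compounds detected by quenching of 4 uM MSTI fluorescence (525/598 nm) after 1 h room-temperature dark incubation in PBS pH 7.4, 2% DMSO. qHTS titration; percent inhibition Hill-fitted against Acetyl-MSTI/MSTI controls.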

[2] = test system: Nanoluciferase (engineered Oplophorus gracilirostris luciferase); experiment: Primary Nanoluciferase (NLuc) qHTS assay for identification of artifact compounds. (AID 1845222); settings: NLuc-conditioned medium, Nano-Glo luminescence, 5 min; series mostly up to 54.1 µM;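 on activity, negative = inhibition: NLuc secreted into diluted conditioned medium of S16 cells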
How it was run: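 qHTS format, against NLuc in S16 cell-conditioned medium. Nano-Glo substrate 1:100 was added after 15 min at room temperature. Luminescence was taken after a further 5 min.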

[3] = Primary redox qHTS assay for identification of artifact compounds. (AID 1845223); settings: Amplex Red/HRP redox cycling with DTT, fluorescence; series mostly up to 53.8 µM
How it was run: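 Amplex Red (25 uM) and HRP (250 mU/mL) in HBSS, with compounds for 15 min, then 250 uM DTT for 30 min, room temperature, dark. Fluorescence 525/598 nm read; normalized to DMSO and 10 uM DA3003; Hill fit.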
Potency means the concentration at half of the fitted maximal effect.

| SMILES | Potency [1] | Potency [2] | Potency [3] | activity change, negative = thiol reactive [1] | activity, negative = inhibition [2] | redox activity (% of DA3003) [3] |
| --- | --- | --- | --- | --- | --- | --- |
| CC(NC(=O)c1ccccc1N)C(=O)O (configuration not stated) | inactive | inactive | inactive |  |  |  |
| OC[C@H]1O[C@@H](O[C@H]2[C@H](O)[C@@H](CO)O[C@@H](OCc3ccccc3)[C@@H]2O[C@@H]2OC[C@](O)(CO)[C@H]2O)[C@H](O)[C@@H](O)[C@@H]1O | inactive | inactive | inactive |  |  |  |
| CC1(C)CC=C(C#Cc2ccccc2)c2cc(/C=C/c3ccc(C(=O)O)cc3)ccc21 | inactive | inactive | inactive |  |  |  |
| C=C1C(O)CC2C(C(=O)O)=COC(O[C@@H]3O[C@H](COC(=O)c4ccc(O)cc4)[C@@H](O)[C@H](O)[C@H]3O)C12 (some centres not stated) | 5.19 µM (active) | inactive | inactive |  |  |  |
| O=C1NC(=O)/C(=C/c2cccc(C(F)(F)F)c2)S1 | 1.06 µM (active) | inactive | inactive |  |  |  |
| C=C1C(=O)O[C@@H]2CC(C)=C([C@@H](C)CCCOC(C)=O)[C@@H](O)[C@H]12 | 16.5 µM (active) | inactive | inactive |  |  |  |
| CCCC(C(=O)O)c1c(C)nc2ccc(Cl)cc2c1-c1ccccc1 (configuration not stated) | inactive | inactive | inactive |  |  |  |
| CC(O)C1NC(=O)C2CCCN2C1=O (configuration not stated) | inactive | inactive | inactive |  |  |  |
| COC(=O)[C@H](Cc1cccc(C(=N)N)c1)[C@@H](C)NC(=O)c1ccc(-c2cc[n+]([O-])cc2)cc1 | inactive | inactive | inactive |  |  |  |
| C=C1CCC[C@]2(C)CC[C@@](O)(C(=C)C(=O)O)C[C@@H]12 | inactive | inactive | inactive |  |  |  |
| Cn1cc(-c2c[nH]c3ncnc(N4CCOCC4)c23)cn1 | inactive | inactive | inactive |  |  |  |
| CC1(C)CC[C@]2(C(=O)O[C@@H]3O[C@H](CO)[C@@H](O)[C@H](O)[C@H]3O)CC[C@]3(C)C(=CCC4[C@@]5(C)CC[C@H](O[C@H]6O[C@H](CO)[C@@H](O)[C@H](O[C@@H]7O[C@H](CO)[C@@H](O)[C@H](O)[C@H]7O)[C@H]6O)C(C)(C)C5CC[C@]43C)[C@@H]2C1 (some centres not stated) |  |  |  | 168% [at 11.5 µM] | -0.923% [at 11.6 µM] | 12.2% [at 11.5 µM] |
| C=C1[C@H](OC(C)=O)[C@H]2[C@@H](OC(=O)c3ccccc3)[C@@H](C)C[C@]2(O)[C@@H](OC(C)=O)[C@H](C)/C=C/C(C)(C)C(=O)[C@H](OC(C)=O)[C@H]1OC(C)=O | inactive | inactive | inactive |  |  |  |
| CCCN1CCC[C@@H](c2cccc(S(C)(=O)=O)c2)C1 | inactive | inactive | inactive |  |  |  |
| CC1=C2C[C@H]3OC(=O)[C@H](O)[C@@]4(O)[C@@H](C)[C@@H](O)[C@H](O)C([C@@]2(C)[C@H](O)[C@@H](O)C1)[C@@]34C (some centres not stated) | inactive | inactive | inactive |  |  |  |
| N#CC1C(=O)N=C(c2cc(Cl)ccc2O)C=C1c1cc(OCc2ccccc2)cc(OCc2ccccc2)c1 (configuration not stated) | inactive | inactive | inactive |  |  |  |
| CC(=O)O[C@H]1C[C@@H](O)C(C)(C)C2C[C@@H](OC(C)=O)[C@]3(C)C(CC[C@@]4(C)[C@H](c5ccoc5)OC(=O)[C@H]5O[C@]543)[C@]21C (some centres not stated) | inactive | inactive | inactive |  |  |  |
| O=C(COCC(=O)N1CCN(C(c2ccccc2)c2ccccc2)CC1)Nc1ccc(Cl)cc1C(=O)O | inactive | inactive | inactive |  |  |  |
| C[C@@H]1O[C@@H](O[C@@H]2[C@@H](O)[C@H](O[C@@H]3[C@@H](O)[C@@H](O)[C@H](O[C@H]4[C@H](OC(=O)[C@]56CCC(C)(C)C[C@H]5C5=CCC7[C@@]8(C)C[C@H](O)[C@H](O[C@@H]9O[C@H](C(=O)O)[C@@H](O)[C@H](O)[C@H]9O)[C@@](C)(CO)C8[C@H](O)C[C@@]7(C)[C@]5(C)C[C@H]6O)O[C@@H](CO)[C@@H]4O)O[C@H]3C)OC[C@H]2O)[C@H](O)[C@H](O)[C@H]1O (some centres not stated) |  |  |  | 382% [at 11.5 µM] | 4.49% [at 11.6 µM] | 16.5% [at 11.5 µM] |
| O=C(O)C1(c2ccc(-c3ccc(Cl)c(Cl)c3)c(F)c2)CC1 | inactive | 16.9 µM (active) | inactive |  |  |  |
| CC(=O)/C=C/C1C(C)CC(O[C@@H]2O[C@H](CO)[C@@H](O)[C@H](O)[C@H]2O)CC1(C)C (some centres not stated) | 14.7 µM (active) | inactive | inactive |  |  |  |
| Nc1ccc(-n2nc(C(F)(F)F)cc2C(F)(F)F)cc1 | inactive | inactive | inactive |  |  |  |
| CC(C)=C1CC2C(CCC2(C)O)C(C)(O)CC1=O (configuration not stated) | 23.8 µM (active) | inactive | inactive |  |  |  |
| C[C@@H](c1ccccc1)N(C(N)=NC#N)c1cccc2ncccc12 | inactive | inactive | inactive |  |  |  |
| CC1=C(CCC(C)O[C@@H]2O[C@H](CO)[C@@H](O)[C@H](O)[C@H]2O)C(C)(C)CC(O)C1 (some centres not stated) | 5.85 µM (active) | inactive | inactive |  |  |  |
| C/C=C/C=C/C=C/C(=O)OC1C=C2C(O)OC(=O)[C@]2(O)[C@@]2(C)CCCC(C)(C)[C@H]12 (some centres not stated) | inactive | inactive | inactive |  |  |  |
| CCCC(=O)Nc1cccc(NC(=O)c2ccccc2Br)c1 | inactive | inactive | inactive |  |  |  |

| SMILES | Potency [1] | Potency [2] | Potency [3] | activity change, negative = thiol reactive [1] | activity, negative = inhibition [2] | redox activity (% of DA3003) [3] |
| --- | --- | --- | --- | --- | --- | --- |
| C=Cc1ccc(O[C@@H]2O[C@H](CO[C@@H]3O[C@@H](C)[C@H](O)[C@@H](O)[C@H]3O)[C@@H](O)[C@H](O)[C@H]2O)cc1 | 11.6 µM (active) | inactive | inactive |  |  |  |
| CC1(C)CC[C@]2(C(=O)O)CC[C@]3(C)C(=CCC4[C@@]5(C)CC[C@H](O)C(C)(C)C5CC[C@]43C)C2C1 (some centres not stated) | inactive | inactive | inactive |  |  |  |
| COc1cnc(-c2ccc(Cn3c(CC(C)(C)C(=O)O)c(SC(C)(C)C)c4cc(OC[C@@H]5Cc6ccccc6N5C(C)=O)ccc43)cc2)nc1 | inactive | inactive | inactive |  |  |  |
| Cc1occc(=O)c1O[C@@H]1O[C@H](COC(=O)CC(C)(O)CC(=O)O)[C@@H](O)[C@H](O)[C@H]1O (some centres not stated) | inactive | inactive | inactive |  |  |  |
| CC(=O)OC/C(=C/C(=O)O)CC[C@@H]1C(C)=CC(=O)[C@@H]2C(C)(C)CCC[C@@]12C | inactive | inactive | inactive |  |  |  |
| CC/C=C/C=C/C1(C)OC(CC(CO)OC)=CC1=O (configuration not stated) | inactive | inactive | inactive |  |  |  |
| CC1(C)[C@@H]2CC=C(CO[C@@H]3O[C@H](CO[C@@H]4OC[C@H](O)[C@H](O)[C@H]4O)[C@@H](O)[C@H](O)[C@H]3O)[C@H]1C2 | inactive | inactive | inactive |  |  |  |
| C[C@@H]1[C@H]2[C@H](O[C@@H]3O[C@H](CO)[C@@H](O)[C@H](O)[C@H]3O)OC=C(C(=O)O)[C@H]2C[C@@H]1OC(=O)/C=C/c1ccc(O)cc1 | 10.3 µM (active) | inactive | inactive |  |  |  |
| CN(C)CC(c1ccc(O)cc1)C1(O)CCCCC1 (configuration not stated) | inactive | inactive | inactive |  |  |  |
| COc1cc(/C=C/C(=O)O[C@@H]2O[C@H](CO)[C@@H](O)[C@H](O)[C@H]2O)ccc1O | 4.65 µM (active) | inactive | inactive |  |  |  |
| COc1ccc(/C=C/C(=O)O[C@@H]2[C@@H](OC(C)=O)[C@@H](OC(C)=O)[C@H](O[C@H]3[C@@H]4C=CO[C@@H](O[C@@H]5O[C@H](CO)[C@@H](O)[C@H](O)[C@H]5O)[C@@H]4[C@@]4(CO)O[C@@H]34)O[C@H]2C)cc1 | inactive | inactive | inactive |  |  |  |
| CC(C)c1ccc2c(c1)C(O)CC1C(C)(CO)CCCC21C (configuration not stated) | inactive | inactive | inactive |  |  |  |
| CC1(C)CC[C@]2(C(=O)OC3OC(CO)C(O)C(O)C3O)CC[C@]3(C)C(=CCC4[C@@]5(C)C[C@@H](O)[C@H](OC6OC(C(=O)O)C(O)C(O)C6O)C(C)(C)C5CC[C@]43C)[C@@H]2C1 (some centres not stated) |  |  |  | 309% [at 11.5 µM] | 1.92% [at 11.6 µM] | 1.95% [at 11.5 µM] |
| C=C1C[C@]23C[C@@]1(O)CC[C@H]2[C@@]12C=C[C@H](O)[C@@](C)(C(=O)O1)[C@H]2[C@@H]3C(=O)O | inactive | inactive | inactive |  |  |  |
| CC(C)/C=C1/NC(=O)C(C(C)C)n2c1nc1c(O)cccc1c2=O (configuration not stated) | inactive | inactive | inactive |  |  |  |
| COC(=O)C1C(c2ccc(O)cc2)C(C(=O)O)C1c1ccc(O)cc1 (configuration not stated) | inactive | inactive | inactive |  |  |  |
| CC1(O)CC(O)C2C(C(=O)O)=COC(OC3OC(CO)C(O)C(O)C3OC(=O)/C=C/c3ccc(O)cc3)C21 (configuration not stated) | 4.12 µM (active) | inactive | inactive |  |  |  |
| COC(=O)C1=CO[C@@H](O[C@@H]2O[C@H](CO)[C@@H](O)[C@H](O)[C@H]2O)[C@@H]2C(C)CC(=O)[C@]12O (some centres not stated) | inactive | inactive | inactive |  |  |  |
| C[C@@H]1C[C@@H](O)[C@@]23CO[C@]2(CO)C[C@@H](O)CC3[C@@]12CC(c1ccoc1)OC2=O (some centres not stated) | 6.56 µM (active) | inactive | inactive |  |  |  |
| COc1cc(C2Oc3c(OC)cc(/C=C/C(=O)OC4CC(O)(C(=O)O)CC(O)C4O)cc3C2CO)ccc1O (configuration not stated) | inactive | inactive | inactive |  |  |  |
| Cc1cn(-c2cc(NC(=O)c3ccc(C)c(Nc4nccc(-c5cnccn5)n4)c3)cc(C(F)(F)F)c2)cn1 | inactive | inactive | inactive |  |  |  |
| CC1=CCC(O)C2(C)CCC3C(C)C(=O)OC3C12 (configuration not stated) | inactive | inactive | inactive |  |  |  |
| CC(=O)NC(C(=O)OC1CCC(C)(C)C2CC=C3C(=O)OCC3C12C)C(C)C (configuration not stated) | inactive | inactive | inactive |  |  |  |
| COC(=O)C1(C)CCCC2(C)c3ccc(C(C)C)cc3C(O)C(O)C12 (configuration not stated) | inactive | inactive | inactive |  |  |  |
| CC1(CO)CCCC2(C)C1C(OC(=O)c1ccccc1)CC1C(=O)OCC12O (configuration not stated) | inactive | inactive | inactive |  |  |  |
| CC1CCC23COC(=O)C2=CC(O)CC3C1(C)CCc1ccoc1 (configuration not stated) | inactive | inactive | inactive |  |  |  |
| C[C@@H]1O[C@@H](O[C@H]2[C@H](Oc3cc(O)c(C(=O)CCc4ccc(O)cc4)c(O)c3)O[C@H](CO)[C@@H](O)[C@@H]2O)[C@H](O)[C@H](O)[C@H]1O | inactive | inactive | 10.6 µM (active) |  |  |  |
